Data on 50 compounds can be found in PubChem BioAssay AID504834 (National Center for Advancing Translational Sciences (NCATS), 2011).

Each structure is given as a SMILES string. The whole screen tested about 320,000 compounds, of which about 22,000 (6.9%) were called active. Another 27% or so got no clear call; they are omitted. Calls come from the whole dose curve; as a rule, active = well fitted inhibition curve with a large enough effect; inconclusive = small, poorly fitted or top-dose-only effect, or another doubt; inactive = no such curve, though single readings can be large or run the other way. The entries come from a sample that favours actives as a whole. A call without a number means that no potency is given here.
Potency is the fitted concentration of half-maximal effect.

This assay is described as follows: Primary qHTS for delayed death inhibitors of the malarial parasite plastid, 96 hour incubation. The note with it: P. falciparum luciferase reporter growth; series mostly up to 28.7 µM. From the text: The goal of this screen is to discover new antimalarial compounds that act by inhibiting the development of the apicoplast in the malarial parasite Plasmodium falciparum. The biochemical processes that make this organelle essential for erythrocytic stage parasites are not well understood. However, antibiotics such as azithromycin and tetracycline, which target the apicoplast translational machinery, have a potent antimalarial effect.
We have developed a cell-based assay that measures parasite growth based on the expression of an integrated copy of a firefly luciferase reporter. To detect small molecules that cause this "delayed death" phenotype, erythrocytes infected with the luciferase-expressing parasites were incubated with compounds for either one or two generations, corresponding to 48 and 96 hours, respectively. Compounds that inhibit parasite growth in the second generation, but not the first, should be enriched in antimalarials that target the apicoplast. Growth inhibition is detected by a decrease in luciferase activity.
Assay Provider: David Fidock and Eric Ekland, Columbia University
Keywords: NIH Roadmap, MLPCN, MLI, MLSMR, qHTS, NCGC, qHTS, malaria, luciferase, viability
Four microliters of infected erythrocytes (2% hematocrit, 0.05% parasitemia final concentration) in culture medium were dispensed and the plates incubated for 96 hours at 37 C in 5% CO2. Two microliters of luciferase detection reagent was added and luminescence was detected by a ViewLux (PerkinElmer) reader.
`Cc1ccn2c(c1)nc(=O)c1cc(S(=O)(=O)N3CCC(C)CC3)ccc12`: the Potency entry was “inactive”.
For `Cc1ccc(S(=O)(=O)N(C)C)cc1NC(=O)C(C)OC(=O)c1ccc2ccccc2n1` (stereo not given) the value was “inactive”; for `COc1ccc(NC(=O)CCNC(=O)Cn2cnc3sc4c(c3c2=O)CCCC4)cc1OC`, “inactive”.
Turning to `COc1ccc(CC(=O)N/N=C(\C)c2ccccn2)cc1`, the Potency is 3.29 µM (active).
Take `O=C1CCCCC(=O)c2ccccc2N1`: the Potency entry is “inactive”.
As to `O=C(NC1CCCC1)C(=O)c1c[nH]c2ccccc12`, the Potency entry was “inactive”.
For `CC(=O)Oc1ccccc1C1=NN(C(C)=O)C(c2ccccc2)C1` (stereo not given) the value was “inactive”.
With `Cc1ccc(/C=C/C(=O)OCC(=O)Nc2cccnc2Cl)cc1` the entry was “inactive”.
With `Cc1ccc(OCCNC(=O)CCNS(=O)(=O)c2ccc(Br)cc2)cc1` the entry was “inactive”; with `CC1(OC(=O)CCc2ccccc2)C(=O)C=C2C=C(c3ccc(C#N)cc3)N(CCc3ccccn3)C=C2C1=O` (stereo not given), 13.1 µM (active).
As to `CN(Cc1c(F)cccc1Cl)C(=O)CNC(=O)c1ccc2c(c1)OCO2`, the Potency result is “inactive”.
`NS(=O)(=O)c1ccc(Nc2nc(-c3ccccc3)cs2)cc1`: the Potency result was “inactive”.
In the case of `O=C(Nc1ccccc1)c1ccc(NC(=O)c2cccs2)cc1`, the Potency result was “inactive”.
For `Cc1cc(NC(=O)CCC(=O)N(Cc2ccccc2)C(C(=O)NC2CCCC2)c2ccc(C)o2)no1` (stereo not given) the value was “inactive”; for `Cc1c(C(=O)N(C)CCc2cnn(C)c2)oc2c(F)cccc12`, “inactive”.
With `CN(CC(=O)NCC(c1ccccc1)N1CCCC1)S(=O)(=O)c1ccc(Cl)cc1` (stereo not given) the figure was 8.28 µM (active).
Take `CC(=O)Nc1ccc(Nc2nc3c(S(=O)(=O)c4ccc(C)c(C)c4)nnn3c3ccccc23)cc1`: the Potency result was “inactive”.
Regarding `CC(/C=N/NC(=O)c1cc(-c2ccc3ccccc3c2)n[nH]1)=C\c1ccco1`, the Potency entry was “inactive”.
Regarding `COc1ccccc1CCNS(=O)(=O)c1cn(C)nc1C`, the Potency result is “inactive”.
For the compound `N[C@@H](Cc1ccccc1)C(=O)N1CCOCC1`, the Potency result is “inactive”.
With `CC(C)c1c(C(=O)N/N=C/c2ccc(-c3ccccc3)cc2)nnn1-c1nonc1N` the entry was “inactive”; with `C/C(=N\NC(N)=S)c1ccncc1`, “inactive”; with `Cc1cccc(NC(=O)/C=C/c2ccc3c(c2)OCO3)n1`, 9.28 µM (active).
For `Cc1cccc(NC(=O)c2cccc(C(F)(F)F)c2)c1` the value was “inactive”; for `CSCCC(=O)N1CCCC(CNC(=O)c2ccccc2Cl)C1` (stereo not given), “inactive”; for `Cc1cccc(NC(=O)c2nc[nH]c2C(=O)NCC(=O)OCc2ccccc2)c1`, “inactive”.
In the case of `COc1ccc(S(=O)(=O)N(C)CC(=O)NCCCN2CCOCC2)cc1Cl`, the Potency result is “inactive”.
For `COc1cccc(OC)c1C(=O)N1CCN(Cc2cccnc2)CC1` the value was “inactive”; for `COC(=O)CN1C(=O)[C@H]2[C@@H](/C=C/c3ccccc3)N3C(=O)CN(CC4CC4)C(=O)[C@@]3(Cc3ccccc3)[C@H]2C1=O`, “inactive”; for `C=CCN1C(=O)C(O)(CC(=O)c2ccccn2)c2ccccc21` (stereo not given), “inactive”.
With `COc1ccc(N(CC(=O)Nc2ccc(C)cc2C)S(=O)(=O)c2ccccc2[N+](=O)[O-])c(OC)c1`, the Potency result was “inactive”.
As to `N#CC1=C(N)N(c2ccccc2)C2=C(C(=O)CCC2)C1c1ccccc1` (stereo not given), the Potency was 2.08 µM (active).
With `CCOc1ccc(CN2CCNC(=O)C2CC(=O)NCCCC2CCCC2)cc1` (stereo not given) the figure was 13.1 µM (active); with `CC(=O)Nc1c2c(nn1-c1ccc(C)cc1C)CS(=O)C2` (stereo not given), “inactive”.
With `CC(C)(c1ccccc1)c1ccc(OCCN)cc1` the entry was “inactive”.
For `O=C(NCCc1ccccc1)C(=O)NCC1OCCN1S(=O)(=O)c1cccs1` (stereo not given) the value was “inactive”; for `CC(=O)c1ccc(N2CCN(CC(O)c3ccccc3)CC2)cc1` (stereo not given), “inactive”.
As for `O=C(CCC(=O)N/N=C/c1ccc(Br)o1)N/N=C/c1ccc(Br)o1`, the Potency result was “inactive”.
For `COc1ccccc1C(=O)Nc1ccc(OCc2nnc3c4ccccc4c(C)nn23)cc1` the value was 9.28 µM (active).
For the compound `COC(=O)c1c(-c2ccc(C)cc2)csc1N`, the Potency is 13.1 µM (active).
For `Cc1ccc(C(C)C)c(OCCSc2nc3ccccc3n2CC(=O)O)c1`, the Potency is 13.1 µM (active).
Regarding `CCOC(=O)Nc1ccc(NC(=O)OCC)cc1`, the Potency entry is “inactive”.
For `CC(=O)c1c(C)[nH]c(C(=O)COC(=O)CCOc2ccc(C)cc2)c1C` the value was “inactive”; for `CC(C)N(Cc1nnc(-c2ccc(Cl)cc2)o1)C(=O)C1=COCCO1`, “inactive”; for `CCOc1cc(N2CCOCC2)c(OCC)cc1NC(=O)COC(=O)[C@H](Cc1c[nH]c2ccccc12)NC(C)=O`, “inactive”.
With `O=C(c1ccccc1)c1ccc(OCC(O)CN2CCCC2)cc1` (stereo not given) the entry was “inactive”.
As to `COc1ccc(NC(=O)CSc2nncc(=O)n2N)cc1OC`, the Potency result is “inactive”.
Turning to `O=C(O)CCCC(=O)Nc1ccc(Oc2cccc(C(F)(F)F)c2)nc1`, the Potency result is “inactive”.
As to `O=C(NCCSCc1ccccc1)c1ccc(Cl)c(S(=O)(=O)N2CCOCC2)c1`, the Potency was 11.7 µM (active).
For `O=C(/C=C/c1cccc(C(F)(F)F)c1)N1CCN(c2ccccn2)CC1` the value was “inactive”.
